# PubChem BioAssay
# Records with an inconclusive call do not appear. Calls of active or inactive are those of the source. Unless noted, the limit is not given here; nearly all actives have AC50 up to about 26 µM.
# What was measured:
# [1] = viability loss in pontine glioma line – cell-based, SU-DIPG-XVII, MIPE5.0, CellTiter-Glo, qHTS, dose response (AID 1347060); details: CellTiter-Glo ATP luminescence;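 also: cells exposed to compound for 48 hours before viability readout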
# [2] = viability loss in pontine glioma line – cell-based, SU-DIPG-XIII, MIPE5.0, CellTiter-Glo, qHTS, dose response (AID 1347064; cut-off not given, nearly all actives have AC50 up to about 23 µM;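 also: cells exposed to compound for 48 hours before the viability read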); details: CellTiter-Glo ATP luminescence
# [3] = viability loss in pontine glioma line – cell-based, SU-DIPG-XXV, MIPE5.0, CellTiter-Glo, qHTS, dose response (AID 1347065); details: CellTiter-Glo ATP luminescence;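 also: cells exposed to compound for 48 hours before ATP readout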
# [4] = JHH-DIPG-1 glioma cell viability, MIPE5.0 library, CellTiter-Glo luminescence, qHTS (AID 1347067); details: JHH-DIPG-1 glioma viability, CellTiter-Glo ATP luminescence;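 also: cells exposed to compound for 48 hours before readout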
# [5] = growth inhibition of DIPG cells – cell-based, MIPE5.0 library, qHTS (AID 1347068; cut-off not given, nearly all actives have IC50 up to about 30 µM;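 also: cells exposed to compound for 48 hours before viability readout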); details: SU-DIPG-XXV viability
# [6] = viability loss with induced miR-34 in A549 – imaging, A549 dox-inducible miR-34, nuclei and caspase counts, primary screen (AID 1347080;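 active = compounds whose cell count with miR-34 switched on is under 0.7 times the count with it off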); details: A549 miR-34 inducible, Hoechst nuclei count, 48 h
# [7] = MELAS cybrid and Rieske KO viability enhancers – cell-based, MELAS cybrids, Rieske KO mouse fibroblasts, CellTiter-Glo, primary screen (AID 1508586;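 active = mean z-score across replicates of 1.96 or higher in either the MELAS or the Rieske mutant cell line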;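 also: z relative to plate mean and SD of compound and empty wells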); details: low glucose
compound,measurement,setting,value
COc1cccc(-c2cc(F)ccc2C2Cc3nc(N)nc(C)c3C(=O)N2)n1 (stereo unspecified),AC50,[1],0.0295 µM (active)
same,AC50,[2],0.0417 µM (active)
same,AC50,[3],0.0295 µM (active)
same,AC50,[4],0.0372 µM (active)
same,IC50,[5],0.0742 µM (active)
same,fold change,"[6]; stronger effect = lower value, cell number ratio, induced over uninduced",0.968 (inactive)
same,fold change,[6]; measured here: relative caspase fold change +Dox/-Dox,0.335
same,cell count,"[6]; measured here: total cells with miR-34 induction, stronger effect = lower value",2200
same,cell count,[6]; measured here: total cells without miR-34 induction,2270
same,z-score,"[7]; MELAS cybrid survival, CellTiter-Glo 48 h, stronger effect = higher value",2.51 (active)
same,z-score,"[7]; Rieske KO mouse fibroblast survival, CellTiter-Glo 72 h",-1.33
